# TRHR ag: qHTS for Small Molecule Agonists and Allosteric Enhancers of Human TRH Receptor: Primary Screen for Agonists. TRHR cells, calcium flux fluo-8, FDSS agonist mode. activation, % at 2 µM. 0.18% of 360,000 active; further: 0% is about no effect
# Target sequence (P34981 whole entry, looked up): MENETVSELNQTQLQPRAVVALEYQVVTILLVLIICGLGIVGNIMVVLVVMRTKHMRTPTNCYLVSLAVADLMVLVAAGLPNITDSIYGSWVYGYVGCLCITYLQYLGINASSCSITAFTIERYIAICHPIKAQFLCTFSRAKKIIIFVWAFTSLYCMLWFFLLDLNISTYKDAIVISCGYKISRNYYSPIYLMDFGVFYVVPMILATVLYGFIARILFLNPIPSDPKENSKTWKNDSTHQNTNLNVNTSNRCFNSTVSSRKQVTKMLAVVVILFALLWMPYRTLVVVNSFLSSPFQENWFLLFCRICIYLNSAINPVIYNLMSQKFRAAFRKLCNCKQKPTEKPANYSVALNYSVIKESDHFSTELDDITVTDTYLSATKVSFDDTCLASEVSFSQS
#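 In this calcium-flux screen, cells bearing human TRHR are dye-loaded with fluo-8, baselined for 10 cycles, then exposed to library compounds; positive kinetic calcium responses during the agonist phase mark hits, with TRH as control.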
# D1 agonist: Allosteric Agonists of the Human D1 Dopamine Receptor: qHTS | 1% of 360,000 active | activation, % at 2 µM | AID 504660, 2011 | HEK293 T-REx D1 cells, calcium flux, agonist mode | D(1A) dopamine receptor (Homo sapiens), P21728; further: 0% is about no effect
#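 Agonism was scored from calcium flux recorded over 180 s (1 read/s) after pintool compound addition, following a 10-cycle baseline. Cells were inducible force-coupled HEK293 TREx D1, plated overnight at 30 C and loaded with no-wash calcium dye.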
# TRHR enhancer: qHTS for Small Molecule Agonists and Allosteric Enhancers of Human TRH Receptor: Primary Screen for Enhancers; enhancement, % at 2 µM; TRHR cells, fluo-8 calcium fluorescence, EC20 TRH enhancement; 0.66% of 360,000 active; Thyrotropin-releasing hormone receptor (Homo sapiens), P34981; in the data active means enhancement above about 30%; further: 0% is about no effect
#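 Enhancer read-out: after compound pinning and an initial kinetic agonist-mode read, an EC20 of TRH (10 nM final) was injected and fluo-8 calcium signal (Ex 480/Em 530) followed at 1 s/cycle for 100 cycles in TRHR-expressing cells.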
# D1 antag: Antagonist of Human D 1 Dopamine Receptor: qHTS; D(1A) dopamine receptor (Homo sapiens), P21728; HEK293 TREx D1 cells, calcium flux, dopamine EC80; stronger effect = lower value; activity change, negative = inhibition, % at 10 µM; 3.2% of 360,000 active; AID 504652, 2011; in the data active means activity change below about -30%; further: on the % scale 0 is the no-effect control and ±100 the full control effect
#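 Using tetracycline-induced force-coupled D1 Hek293 cells and a calcium dye, signals were followed for 180 s after compound, then for 180 s after EC80 dopamine, to detect inhibitors.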
# D1 PAM: Potentiators of Human D1 Dopamine Receptor: qHTS. HEK293 TREx D1 cells, calcium flux, dopamine EC20 potentiation. D(1A) dopamine receptor (Homo sapiens), P21728. 0.036% of 360,000 active. potentiation, % at 10 µM. AID 504651, 2011; in the data active means potentiation above about 30%; further: 0% is about no effect
# * hit, by the source's call; nt = not tested or not shown; ! = a repeat was not active. A selection: hits, their analogues and other compounds. The true share with any hit is near 4.7%. Unless noted, no stated cut-off is given here; in the data, active means activation above about 30%; inactive means the rest.
SMILES,TRHR ag,D1 agonist,TRHR enhancer,D1 antag,D1 PAM
Cc1ccc(C)c(N2CCN(C(=S)Nc3ccc4nc(N5CCOCC5)cc(C)c4c3)CC2)c1,-1,11,2,4,1
O=C(Nc1nnc(N2CCCCCC2)s1)c1cc(-c2ccc(Br)cc2)on1,0,0,0,-48*,0
Cc1c(NC(=O)C(C)(C)Oc2ccc(Cl)cc2)cccc1-c1nc2ccccc2o1,2,1,0,-5,-3
Cc1cc(F)ccc1NC(=O)CCCN(C)S(=O)(=O)c1ccc(F)cc1,-1,4,-6,-6,-5
Cc1nc(C(=O)NNC(=O)c2cccc(Cl)c2)c(C(F)(F)F)o1,0,3,5,5,-4
COc1cccc2cc(-c3cn4c(n3)sc3cc(F)ccc34)c(=O)oc12,0,1,0,11,0
O=C(Nc1cc([N+](=O)[O-])ccc1O)c1ccc2c(c1)C(=O)N(Cc1ccco1)C2=O,0,0,39*,3,-5
CCc1nnc(NS(=O)(=O)c2ccc(NCc3cc(Cl)cc(Cl)c3O)cc2)s1,0,33*,11,6,0
Cc1ccc2c(CC(=O)Nc3c(C)n(C)n(-c4ccccc4)c3=O)coc2c1,-2,0,4,-80*,-3
CCCCC(CC)CN=C(N)NC(N)=NCCCCCCN=C(N)NC(N)=NCC(CC)CCCC (centres undefined),1,2,-7,-75*,2
CCOc1cc2c(cc1OCC)C(C(=O)O)C(c1cc(Br)c(O)c(OC)c1)N(C)C2=O (centres undefined),0,1,-2,-32*,-2
Fc1ccc2c(c1)-c1c(cnc3cc(-c4ccc(Cl)cc4)nn13)CO2,2,-1,2,-18,0
O=C(Nc1cc([N+](=O)[O-])ccc1O)c1cccc(NC(=O)c2ccco2)c1,0,4,14,-4,-4
CC(C)(C)CC(=O)Nc1cccc(-c2cn3cccnc3n2)c1,0,0,-4,-9,4
CNC(=O)C(C)c1ncc(C(F)(F)F)cc1Cl (centres undefined),0,2,-10,-8,-5
CN(C1CCCCC1)S(=O)(=O)CCNC(=O)c1ccccc1,0,0,0,-67*,1
OC1(c2ccc(OC(F)F)cc2)CSC(=Nc2cccnc2)N1C1CC1 (centres undefined),2,10,0,-30*,-12
O=C(Nc1ccc(Oc2cccnc2)cc1)C1CCN(Cc2ccc(F)cc2)CC1,3,36*,5,-25,-3
O=C1c2[nH]nc(-c3ccccc3O)c2C(c2cccc(Br)c2)N1Cc1ccncc1 (centres undefined),0,0,-6,16,0
COCCCNc1nc2c(c(=O)[nH]c(=O)n2C)n1CCCc1ccccc1,-1,1,-1,-2,-3
COc1cccc2cc(C(=O)NCCc3ccccc3)oc12,2,57*,7,-34*,-6
O=C1CN(C(=O)c2ccc(Cl)c([N+](=O)[O-])c2)c2ccccc2N1,0,2,1,19,-4
CCOc1cc(C(=O)N(Cc2nc(-c3ccc(C)cc3)no2)C(C)C)cc(OCC)c1OCC,1,19,-1,-35*,1
COc1ccc(Cl)cc1NC(=O)Cn1cc(C(=O)c2ccncc2)c(=O)c2cc(C)ccc21,0,1,-2,-14,0
CC(OC(=O)c1ccc2ncsc2c1)C(=O)N1CCCC1 (centres undefined),0,1,-5,-4,0
SMILES,TRHR ag,D1 agonist,TRHR enhancer,D1 antag,D1 PAM
Cc1ccc(-n2ncc3c2CC(C)(C)CC3NC(=O)c2ccccn2)cc1 (centres undefined),1,1,15,-76*,-3
Cc1ccc(NC(=O)CCCn2c(=O)c3cccn3c3ccccc32)cc1C,0,2,-9,-4,-2
CC(C)[C@H](NC(=O)N1CCn2c1nc1ccccc12)C(=O)N[C@H](C(=O)O)c1ccccc1,-1,9,8,-3,9
CCN(CC)CCCNC(=O)CCc1c(C)nc2c(c1C)c(=O)n(C)c(=O)n2C,0,1,0,-11,-2
Cc1ccc(CN2CCc3nc(SCC(=O)Nc4cccc(C)c4C)[nH]c(=O)c3C2)cc1,0,2,6,-9,-3
Cc1ccccc1C(=O)NNC(=S)NC(=O)c1ccccc1,59*,279*,-23,-37*,-1
N#C/C(=C\c1ccc(O)cc1)C(=O)NCC1CCCO1 (centres undefined),0,2,-6,-7,-3
Cc1ccc(NC(=O)CN(c2ccc(Cl)cc2)S(=O)(=O)c2cc([N+](=O)[O-])ccc2Cl)c(C)c1,0,0,-6,-56*,-15
O=C(CN1CCN(c2ccc([N+](=O)[O-])cc2)CC1)Nc1nccs1,0,8,-1,-32*,7
Nc1ccc(N2C(=O)c3ccccc3C2=O)c(Cl)c1,-1,-1,15,-46*,-3
O=C(NCCc1ccccc1)c1ccc(Br)o1,-1,2,-4,-5,9
CCc1ccc(-c2cc(C(=O)N/N=C/c3ccccn3)[nH]n2)cc1,0,0,3,1,2
O=C(COCc1cc(-c2ccc3c(c2)OCO3)on1)Nc1cc(C(F)(F)F)ccc1Cl,3,33*,2,-7,-2
O=C(c1cccc(C(F)(F)F)c1)C1CCCN(C(=O)/C=C/c2cnc[nH]2)C1 (centres undefined),1,1,0,14,0
NC(=O)c1c(NC(=O)c2ccncc2)sc2c1CCCC2,0,1,-4,3,-2
COc1ccc(OC)c(-c2cc(C(=O)N3CCOCC3)no2)c1,-1,0,37*,0,-5
CCCN(Cc1cccs1)C(=O)Nc1cc(C)ccc1OC,-1,0,10,2,1
COc1ccc(C(=O)NCc2nnc(SCC(=O)NCCc3ccccc3)o2)cc1,0,1,36*,10,5
Cc1cc(/C=C2\C(=N)N3N=C(C(C)C)SC3=NC2=O)c(C)n1Cc1ccccc1,1,112*,-3,-40*,-2
Cc1cccc(NC(=O)CCN2CC(C)OC(C)C2)c1 (centres undefined),0,0,35*,6,3
O=C(CCn1ccc2cc(S(=O)(=O)N3CCCC3)ccc21)NCc1ccccc1F,1,5,-3,-31*!,-2
CCOC(=O)CSc1nc2sc3c(c2c(=O)n1-c1ccc(OCC)cc1)CCN(C)C3,9,30*,3,6,-8
Cc1ccc(-c2csc(NC(=O)CSc3nc4ccccc4o3)n2)cc1,1,4,-1,-35*,-4
